Assay outcomes (PubChem)
A selection: hits, their analogues and other compounds. The true share with any hit is near 2.9%.
RAM inhibit: blocks the yeast RAM network; S. cerevisiae dse1pr::URA3 reporter, 5-FOA growth OD615, 2 d; analog-sensitive cbk1-as2 kinase mutant strain; inhibition, % at 50 µM; 1.8% of 190,000 active; AID 868;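 active = inhibition above a set limit, 3 SD over mean compound inhibition, cut at about 8.4% in these data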;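 note: inhibition rescues growth on 5-FOA so higher OD means more RAM inhibition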
EP2 antag: EP2 receptor (human) inhibition; P43116; C6 glioma cells expressing human EP2, cAMP TR-FRET; cells stimulated with saturating PGE2; inhibition, % at 25 µM; 0.52% of 260,000 active; AID 1422;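 active = percent inhibition above 40 after rounding to a whole number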;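 note: rat C6 glioma host cells with rolipram phosphodiesterase inhibitor present; the protocol text gives 20 µM as final concentration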
Target sequence (P43116 whole entry, looked up): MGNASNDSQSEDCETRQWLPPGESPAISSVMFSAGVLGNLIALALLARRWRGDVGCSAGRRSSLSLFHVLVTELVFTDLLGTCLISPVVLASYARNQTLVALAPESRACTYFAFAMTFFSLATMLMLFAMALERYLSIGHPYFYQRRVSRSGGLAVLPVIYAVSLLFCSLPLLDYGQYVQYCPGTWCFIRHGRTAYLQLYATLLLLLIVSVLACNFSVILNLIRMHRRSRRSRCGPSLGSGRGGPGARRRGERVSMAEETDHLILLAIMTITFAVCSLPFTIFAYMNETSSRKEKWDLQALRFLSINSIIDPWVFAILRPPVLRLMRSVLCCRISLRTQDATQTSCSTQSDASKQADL
PG9 binder: small molecules binding HIV-1 gp120 antibody PG9. inhibition, % at 6.7 µM. 0.43% of 360,000 active. TR-FRET gp120-PG9 antibody binding; in the data active = inhibition above about 8.5%
SKN-1 inh: C. elegans SKN-1 inhibition; C. elegans VP596 Pgst-4::GFP/RFP ratio, acrylamide-induced, 24 h; inhibition, % at 21.8 µM; 0.49% of 360,000 active;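 active = interference check ratio from 0.5 to 1.5 plus GFP to RFP signal ratio inhibition reaching or exceeding a fixed threshold, cut at about 30% in these data, passing the limit was not always enough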
Rev-erbA mod: modulators of human Rev-erb alpha DNA binding | activity, % at 10 µM | P20393 | 0.79% of 370,000 active | Rev-erbα–FITC-DNA binding, fluorescence polarization, 90 min;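 active = activity above about 14%, limit read from the data; passing the limit was not always enough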
EP2 mod: modulates human prostaglandin E2 receptor EP2 signaling; P43116; EP2-expressing cells, cAMP HTRF FRET, PGE2 co-stimulation; induction, % at 25 µM; 0.83% of 260,000 active; AID 940;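 active = compounds whose cAMP rise, as percent of the full-agonist control response, exceeds 60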;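 note: rat C6 glioma line stably carrying human EP2 under a CMV promoter; the protocol text gives 20 µM as final concentration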
A number is an active result; – = inactive; · = no result given; ! = a repeat was not active.

SMILES	RAM inhibit	EP2 antag	PG9 binder	SKN-1 inh	Rev-erbA mod	EP2 mod
CSc1c(C#N)c(N)c(C#N)c2c1COC(C)(C)C2	–	–	–	41	–	–
CC[n+]1c(/C=C2/Sc3ccc(OC)cc3N2C)ccc2cc(OC)ccc21	·	123	·	·	·	–
CCC(=O)N(Cc1cc2cc(C)ccc2[nH]c1=O)C1CC1	·	–	·	·	·	–
O=C(NCCCn1ccnc1)c1cc(-c2cccnc2)nc2ccc(Br)cc12	–	–	–	–	–	–
Nc1nn(-c2ccccc2)nc1C(=O)OCc1ccccc1F	–	–	·	–	·	–
COc1ccc(-c2nnc(COc3ccc4ccccc4c3)o2)cc1OC	9.7	–	–	–	–	–
Cn1c(C(=O)N2CCN(Cc3ccccc3)CC2)cc2sccc21	·	–	·	·	·	–
CCOc1ccc2nc(N=NC3=C(O)CC(C)(C)CC3=O)sc2c1	–	–	–	35.3	–	–
O=C(Nc1ccccc1)c1sccc1Oc1ccc([N+](=O)[O-])cc1F	–	–	–	–	–	63.2
CS(=O)(=O)c1nsc2nc(=O)c(/C=C3\C=Nc4ccccc43)c(N)n12	9.9	–	–	–	–	–
CCOc1cc(/C=C2\N=C(c3cccs3)OC2=O)cc(Br)c1OCC	·	–	·	·	·	–
COc1cccc(-c2nc(C(N)=O)c3[nH]c(=O)n(-c4cccc(Cl)c4)c3n2)c1OC	11	–	–	–	–	–
O=C(Nc1cccc(C(=O)O)c1)/C(=C/c1ccc([N+](=O)[O-])cc1)NC(=O)c1ccccc1	9.9	–	–	–	–	–
O=C(Nc1nc(-c2ccc(Cl)s2)cs1)c1ccccc1	–	–	–	49.2	–	–
O=C(Nc1ccc(N2CCN(C(=O)c3cccs3)CC2)c(Cl)c1)c1ccccc1	·	–	·	·	·	–
S=C(Nc1ccc(Cl)cc1)NC1CC2CCCC(C1)N2C1CC1 (configuration not stated)	–	48!	–	–	·	–
CC(=O)c1ccc(NC(=O)CSc2nnnn2-c2ccc3c(c2)OCCO3)cc1	·	–	·	·	·	–
CCN1/C(=C(\O)c2ccccc2)C(=O)c2ccccc2S1(=O)=O	–	–	–	44	–	–
COc1cccc(NC(=O)Cc2ccccc2)c1	–	–	–	–	–	–
CC(=O)CSc1nnc(-c2cnccn2)n1-c1ccccc1	–	·	–	–	–	–
Cc1cccc(CCN(Cc2cc3ccc(C)cc3[nH]c2=O)C(=O)C2CCCCC2)c1	·	–	·	·	·	–
Clc1ccc(CN(CC2CCCO2)C(c2cccs2)c2nnnn2C2CCCC2)cc1 (configuration not stated)	11	–	–	–	–	–
CCc1cc(-c2n[nH]c(C)c2-c2nc(C)cs2)c(O)cc1OC	–	–	–	–	–	–
CN1CCN(c2ccc(NC(=O)c3ccc(Cl)cc3)cc2)CC1	·	–	·	·	·	–
Cc1ccc(C(C(=O)NC2CCCCC2)N(CC2CCCO2)C(=O)CNC(=O)c2cccs2)cc1 (configuration not stated)	8.9	–	–	–	–	–
SMILES	RAM inhibit	EP2 antag	PG9 binder	SKN-1 inh	Rev-erbA mod	EP2 mod
COc1ccc([N+](=O)[O-])cc1NC(=O)CSCc1ccc(Br)cc1	10.6	–	–	–	–	–
N/C(=N\N=C\c1ccc2c(c1)OCO2)SC1CC(=O)N(c2ccc(C(=O)O)cc2)C1=O (configuration not stated)	8.6	–	–	–	–	–
Cc1cccc(NC(=S)N/N=C/c2ccc([N+](=O)[O-])s2)c1	–	–	–	44	–	–
COC(=O)c1ccc2c(c1)C(C)(C)C(/C=C/c1ccc(OC)c(OC)c1OC)=[N+]2C	–	–	–	46	–	–
COc1cccc2c1C(=O)c1c(O)c3c(c(O)c1C2=O)C[C@@](O)(C(=O)CO)C[C@H]3O[C@H]1C[C@@H](N)[C@H](O)[C@@H](C)O1.[W]	·	40	·	·	·	–
CSc1nc(N)nc(-c2cccs2)c1C#N	–	–	–	–	–	–
O=C(Nc1nnc(-c2ccco2)s1)C1CCCCC1	–	–	–	–	–	–
COC(=O)c1c(NC(=O)CN2CCOCC2)sc2c1CCC(C)C2 (configuration not stated)	–	–	–	–	–	61
CCc1ccc(-n2c(SCC(=O)Nc3cc(C)[nH]n3)nc3[nH]ncc3c2=O)cc1	–	–	–	39	–	–
O=CN1CCc2scc[n+]2-c2ccccc21	–	–	–	36	–	–
CC(C)C(c1nnnn1C1CCCC1)N(Cc1ccc(Cl)cc1)CC1CCCO1 (configuration not stated)	·	–	·	·	·	–
Oc1cc(-n2cccn2)c(O)cc1-n1cccn1	·	114	–	–	–	–
FC(F)(F)c1cccc(-c2nc(-c3ccncc3)no2)c1	·	·	–	50	–	·
CC(=O)Nc1ccc(NC2=CC(=O)c3ccccc3C2=O)cc1	·	·	–	–	–	·
O=C(CN(Cc1ccccc1)S(=O)(=O)c1cccc(C(F)(F)F)c1)NC1CCCCC1	8.8	–	–	–	–	–
CC(=O)Nc1ccc(Nc2ccc3nonc3c2[N+](=O)[O-])cc1	–	–	–	–	–	–
Cc1ccc(-c2nn(-c3cc(Cl)ccc3[N+](=O)[O-])c(=O)c3ccccc23)cc1	–	–	–	–	–	–
COCC(=O)Nc1c(C(=O)Nc2ccccc2OC)oc2ccccc12	–	–	–	–	–	–
CC1CCN(c2ccc(N)cc2C(N)=O)CC1	·	–	·	·	·	–
C=CCn1c(=NC(=O)c2sc3ccccc3c2Cl)sc2cc(S(N)(=O)=O)ccc21	–	–	·	–	·	–
Oc1ccc([C@H]2Oc3cc(O)cc(O)c3C[C@H]2O)cc1	·	–	·	·	·	–
O=C(NC12CC3CC(CC(C3)C1)C2)C1CCN(S(=O)(=O)c2ccc(Cl)cc2)CC1	·	–	·	·	·	–
C#CCN(C#N)c1nc(NC(C)C)nc(NC(C)C)n1	·	–	·	·	·	–
CCc1cc2cc3c(cc2nc1SCC(=O)NCc1ccccc1)OCO3	·	–	·	·	·	81
c1ccc(-c2csc(N3CCOCC3)n2)cc1	–	–	–	–	–	–
